Measured values published in PubChem BioAssay (NCI).
Several values for one entry are separate records, joined by “and”; a condition that tells them apart may be missing. Equal values may be shown once. About 83,000 compounds went through this panel and 20% of them were active in at least one assay; those are over-represented in the sample as a whole.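 96-well plates, one dose, 48 hours. Percent growth reported; active if below 10.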 Activity calls are given as the source filed them.

What was measured:
Assay in all cases: NCI-60 one-dose screen, 48 h (100 = growth as untreated, 0 = no growth, -100 = all killed)
Details in all cases: 10 µM unless noted
[1] = tested on: HCT-15 colon
[2] = tested on: HT29 colon
[3] = tested on: SNB-75 CNS
[4] = tested on: SNB-19 CNS
[5] = tested on: U251 CNS
[6] = tested on: PC-3 prostate
[7] = tested on: SK-MEL-5 melanoma
[8] = tested on: UACC-62 melanoma
[9] = tested on: LOX IMVI melanoma
[10] = tested on: SK-MEL-28 melanoma

Row | SMILES | growth [1] | growth [2] | growth [3] | growth [4] | growth [5] | growth [6] | growth [7] | growth [8] | growth [9] | growth [10]
1 | C=C1C(=O)OC2CC3(C)OC3C3OC3C3=CC(OC3=O)C12 (centres undefined) | 46.4% (inactive) and 36% (inactive) | 98.2% (inactive) and 79.6% (inactive) | 87.7% (inactive) and 90.1% (inactive) | 104% (inactive) and 103% (inactive) | 103% (inactive) and 104% (inactive) | 106% (inactive) and 92.2% (inactive) | 109% (inactive) and 95% (inactive) | 99.3% (inactive) and 82.7% (inactive) | 93.1% (inactive) and 92% (inactive) | 52.6% (inactive) and 73.8% (inactive)
2 | O=C1c2ccccc2C(=O)N1N1CC1c1ccccc1 (centres undefined) | 101% (inactive) | 110% (inactive) | 100% (inactive) | 104% (inactive) | 104% (inactive) | 97.7% (inactive) | 101% (inactive) | 105% (inactive) | 96.6% (inactive) | 108% (inactive)
3 | CN1CCc2cc3c(cc2C1O)OCO3 (centres undefined) | 98.9% (inactive) and 94% (inactive) | 96.1% (inactive) and 108% (inactive) | 81.1% (inactive) and 104% (inactive) | 123% (inactive) and 100% (inactive) | 90.6% (inactive) and 103% (inactive) | 77% (inactive) and 89.3% (inactive) | -13.9% (active) and 105% (inactive) | 34.2% (inactive) and 94.5% (inactive) | 71.4% (inactive) and 102% (inactive) | 94.7% (inactive) and 115% (inactive)
4 | CC(C)COC(=O)Cc1ccccc1 | 109% (inactive) | 101% (inactive) | 99.9% (inactive) | 109% (inactive) | 101% (inactive) | 97.6% (inactive) | 98.7% (inactive) | 107% (inactive) | 101% (inactive) | 112% (inactive)
5 | COC(=O)CCP(CCC(=O)OC)c1ccccc1 | 106% (inactive) | 106% (inactive) | 89.5% (inactive) | 119% (inactive) | 99.3% (inactive) | 99.9% (inactive) | 103% (inactive) | 97.9% (inactive) | 100% (inactive) | 103% (inactive)
6 | Clc1ccc(COC(Cn2ccnc2)c2ccc(Cl)cc2Cl)c(Cl)c1 (centres undefined) | 41.9% (inactive) and 46.2% (inactive) | 23.4% (inactive) and 31% (inactive) | 78.6% (inactive) and 90.2% (inactive) | 83.4% (inactive) and 83.8% (inactive) | 45.5% (inactive) and 69.4% (inactive) | 40.9% (inactive) and 39.3% (inactive) | 39% (inactive) and 3.49% (active) | 41.5% (inactive) and 52.1% (inactive) | 34% (inactive) and 47.6% (inactive) | 81.5% (inactive)
7 | CCC(Br)(CC)C(=O)NC(N)=O | 103% (inactive) | 108% (inactive) | 86.1% (inactive) | 104% (inactive) | 105% (inactive) | 91.4% (inactive) | 99.2% (inactive) | 100% (inactive) | 102% (inactive) | 109% (inactive)
8 | Nc1ccc2c(c1)Cc1cc(N)ccc1-2 | 85.3% (inactive) | 98.8% (inactive) | 74% (inactive) | 103% (inactive) | 94.9% (inactive) | 84.9% (inactive) | 95.8% (inactive) | 96% (inactive) | 105% (inactive) | 92.6% (inactive)
9 | Cc1nc2ccccc2c(=O)n1-c1ccccc1F | 103% (inactive) | 103% (inactive) | 82.1% (inactive) | 104% (inactive) | 88.1% (inactive) | 86.6% (inactive) | 100% (inactive) | 105% (inactive) | 103% (inactive) | 111% (inactive)
10 | CC[C@H](C)[C@H](NC(=O)CN(C)C)C(=O)N(C)[C@H](C[C@@H](OC(C)=O)c1nc(C(=O)NC23CC(C(=O)OC)(C2)C3)cs1)C(C)C | 21.6% (inactive) | -1.6% (active) | 45.1% (inactive) | 41.5% (inactive) | 13.5% (inactive) | 25.8% (inactive) | 12.6% (inactive) | 24.4% (inactive) | 19.7% (inactive) | 66.4% (inactive)
11 | COC[C@H]1OC(=O)c2coc3c2[C@@]1(C)C1=C(C3=O)[C@@H]2CCC(=O)[C@@]2(C)C[C@H]1OC(C)=O | 53.8% (inactive) | 34.4% (inactive) | -21% (active) | 66.2% (inactive) | 70.5% (inactive) | 25.1% (inactive) | -16.9% (active) | 15.7% (inactive) | 54.3% (inactive) | –
